High-throughput results as filed in PubChem.
Shown are actives, neighbours in structure and some others; about 22% of the full set was active somewhere.
CYP2C19 activ: human CYP2C19 activators, primary screen, biochemical, luminescence; recombinant CYP2C19, luciferin-H EGE luminescence; stronger effect = higher value; 0 = fully inhibited enzyme, 1 = untreated enzyme; activation factor at 5 µM; 96,000 tested, under 10 active; AID 1025, 2008;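 active = activation factor of at least 2 at 5 µM in the primary screen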;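 also: 0 = wells with 2.5 mM tranylcypromine and 1 = vehicle-only wells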
Target sequence (P33261 whole entry, looked up): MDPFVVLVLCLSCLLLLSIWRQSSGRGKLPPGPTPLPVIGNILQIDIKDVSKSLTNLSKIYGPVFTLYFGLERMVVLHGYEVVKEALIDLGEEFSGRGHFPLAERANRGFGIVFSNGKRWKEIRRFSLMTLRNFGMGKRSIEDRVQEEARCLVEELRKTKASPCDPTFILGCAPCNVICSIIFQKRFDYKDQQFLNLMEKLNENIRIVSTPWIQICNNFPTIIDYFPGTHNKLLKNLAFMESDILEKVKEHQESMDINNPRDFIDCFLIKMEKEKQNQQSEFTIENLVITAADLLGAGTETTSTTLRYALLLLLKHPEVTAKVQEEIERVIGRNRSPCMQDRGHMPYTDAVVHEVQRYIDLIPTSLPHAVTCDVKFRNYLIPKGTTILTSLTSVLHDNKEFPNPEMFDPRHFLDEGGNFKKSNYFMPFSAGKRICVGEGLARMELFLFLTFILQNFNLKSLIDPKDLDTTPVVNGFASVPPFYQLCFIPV
CYP2C19 inh: blockers of cytochrome P450 2C19 activity – biochemical, luminescence, ADME assay, primary screen; CYP2C19 Supersomes, luciferin-H EGE luminescence, 30 min; actives 21% (n = 96,000); P33261; AID 778, 2007; inhibition, % at 5 µM;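 active = CYP2C19 inhibition above a set limit at 5 µM in the primary screen, cut at about 50% in these data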;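 also: plate controls were negative control wells for no effect and 2.5 mM tranylcypromine positive control for full effect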
CYP2C9 inhib: blockers of cytochrome P450 2C9 activity – biochemical, luminescence, ADME assay, primary screen | CYP2C9 Supersomes, luciferin-H conversion | inhibition, % at 5 µM | actives 20% (n = 96,000);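 active = blocking of liver enzyme CYP2C9 beyond about 50% at 5 µM, limit read from the data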
Measles CPE: compounds protecting cells from measles virus cytopathic effect, primary screen, measles RdRp inhibitor project, single point, MLSMR library, absorbance | Measles virus-infected cells, CPE protection | protection (pct of control), % at 4 µM | actives 1.5% (n = 140,000) | AID 841, 2007; in the data active = protection mostly above about 24%, no sharp cut-off; inactive = mostly below about 26%
CYP2C9 act: human CYP2C9 activators, primary screen, biochemical, luminescence. Cytochrome P450 2C9 (Homo sapiens), P11712. recombinant CYP2C9, luciferin-H conversion; stronger effect = higher value; factor 1 = untreated enzyme, 0 = blocked. activation factor at 5 µM. actives 1.4% (n = 96,000);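 active = activation factor of 2 or more for CYP2C9 at a 5 µM dose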;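 also: 0 = sulfaphenazole-blocked wells and 1 = vehicle-only wells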
An asterisk follows results filed as active.

For Cc1cccc(-n2c(SCC(=O)Nc3nonc3C)nnc2-c2ccoc2C)c1 the results were CYP2C19 activ 0.6, CYP2C19 inh 45.0, CYP2C9 inhib 54.5*, Measles CPE 9.2 and CYP2C9 act 0.5.
Screening O=C(CCCc1c[nH]c2ccccc12)N1CCN(c2ccc(N3CCOCC3)nn2)CC1 returned CYP2C19 activ 0.4, CYP2C19 inh 57.5*, CYP2C9 inhib 31.5, Measles CPE 5.5 and CYP2C9 act 0.7.
For CCCn1c(=O)c2ccccc2n2c(SCC(=O)N3CCc4ccccc4C3)nnc12 the results were Measles CPE 25.9.
`O=C1C2CC=C(Cl)CC2C(=O)N1CC1OCCc2ccccc21` (centres undefined) gave CYP2C19 activ 0.3, CYP2C19 inh 74.0*, CYP2C9 inhib 55.0*, Measles CPE 14.7 and CYP2C9 act 0.4.
`COc1ccc(C(=O)Nc2ccc(-c3ccc(NC(=O)c4ccc(OC)cc4)c(OC)c3)cc2OC)cc1` gave Measles CPE 12.1.
CC(=O)c1ccc(N2CCN(C(=O)c3ccc(OCc4c(C)noc4C)cc3)CC2)cc1 was read as CYP2C19 activ 1, CYP2C19 inh -1.2, CYP2C9 inhib 40.9, Measles CPE 6.5 and CYP2C9 act 0.6.
`Cc1cc(N2CCN(c3nnnn3-c3ccccc3)CC2)n2ncnc2n1` gave CYP2C19 activ 0.3, CYP2C19 inh 65.6*, CYP2C9 inhib 30.7, Measles CPE 18.1 and CYP2C9 act 0.7.
Screening C/C(=N/NS(=O)(=O)c1ccc(Cl)cc1)c1cccc(O)c1 returned CYP2C19 activ 0.8, CYP2C19 inh 22.4, CYP2C9 inhib 23.3, Measles CPE 1.1 and CYP2C9 act 0.8.
Nc1nnc(Cc2ccc(Cl)c(Cl)c2)s1 was read as CYP2C19 activ 0.4, CYP2C19 inh 58.1*, CYP2C9 inhib 7.5, Measles CPE 12.2 and CYP2C9 act 0.9.
Screening COc1ccccc1C(=O)NCCC(=O)N1CC(=O)Nc2ccccc21 returned CYP2C19 activ 1.2, CYP2C19 inh -17.3, CYP2C9 inhib -96.6, Measles CPE 9.6 and CYP2C9 act 2*.
`CCOC(=O)N1CCN(c2ccc3nnnn3n2)CC1` gave CYP2C19 activ 0.4, CYP2C19 inh 56.1*, CYP2C9 inhib -1.7, Measles CPE 5.5 and CYP2C9 act 1.
`COc1ccc(OCC(O)Cn2c(Nc3cccc(C)c3)nc3c2c(=O)n(C)c(=O)n3C)cc1` (centres undefined) gave Measles CPE 11.7.
COc1ccc(C(=O)O)cc1S(=O)(=O)Nc1cccc(C)c1 was read as CYP2C19 activ 1.1, CYP2C19 inh -12.8, CYP2C9 inhib -9.8, Measles CPE 12.7 and CYP2C9 act 1.1.
For Cc1c(C(=O)NCCCN2CCOCC2)sc2ncnc(N3CCN(c4ccccc4)CC3)c12 the results were CYP2C19 activ 0.5, CYP2C19 inh 50.4*, CYP2C9 inhib 91.1*, Measles CPE 13.3 and CYP2C9 act 0.1.
For Cc1c(C)n(C(=O)CN2CCC(C)CC2)c2ccccc12 the results were CYP2C19 activ 0.4, CYP2C19 inh 56.9*, CYP2C9 inhib -6.9, Measles CPE 3.9 and CYP2C9 act 1.1.
Cn1c(=O)oc2cc(S(=O)(=O)N3CCC(C(=O)N4CC=C(c5ccccc5)CC4)CC3)ccc21 was read as CYP2C19 activ 0.3, CYP2C19 inh 72.9*, CYP2C9 inhib -5.1, Measles CPE 2.5 and CYP2C9 act 1.1.
`Cc1ccc2c(c1)c1c(n2CC(O)Cn2c(C)nc3ccccc32)/C(=N\O)CCC1` (centres undefined) gave CYP2C19 activ 0.5, CYP2C19 inh 54.0*, CYP2C9 inhib 95.5*, Measles CPE 11.7 and CYP2C9 act 0.
`COC(=O)CN1C(=S)N(c2ccc(Cl)cc2)C(=O)C1CC(=O)Nc1ccc(F)cc1` (centres undefined) gave Measles CPE 13.4.
For CS(=O)(=O)N(CC(=O)N1CCN(c2ccc(F)cc2)CC1)c1cccc(Cl)c1 the results were CYP2C19 activ 0.6, CYP2C19 inh 37.1, CYP2C9 inhib -139.3, Measles CPE 14.9 and CYP2C9 act 2.4*.
`CC/C(=N\NC(=O)c1ccc(CN(C)S(=O)(=O)c2ccc(C)cc2)cc1)c1ccc(OC(F)F)cc1` gave Measles CPE 21.6.
`COc1ccc(CN(Cc2cc3cc(C)ccc3[nH]c2=O)C(=O)N(C)C)cc1` gave CYP2C19 activ 0.8, CYP2C19 inh 21.9, CYP2C9 inhib 23.5, Measles CPE 5.3 and CYP2C9 act 0.8.
Cc1nn(Cc2ccccc2)c(C)c1NC(=O)c1cc(-c2cccs2)on1 was read as CYP2C19 activ 0.7, CYP2C19 inh 28.2, CYP2C9 inhib 62.7*, Measles CPE 17.8 and CYP2C9 act 0.4.
O=c1c2cn[nH]c2[nH]c(=S)n1-c1cccc(Cl)c1 was read as Measles CPE 4.1.
Screening COc1cc(NC(=O)COc2ccc(Cl)cc2)ccc1-c1cc2ccccc2oc1=O returned Measles CPE 16.6.
COc1ccc(C)cc1S(=O)(=O)N(CC(=O)NCc1ccc(Cl)cc1)Cc1ccccc1 was read as CYP2C19 activ 0.3, CYP2C19 inh 72.1*, CYP2C9 inhib 89.4*, Measles CPE 17.6 and CYP2C9 act 0.1.
For O=S(=O)(c1ccccc1)c1nc(-c2cccs2)oc1NCCCn1ccnc1 the results were CYP2C19 activ 0, CYP2C19 inh 97.6*, CYP2C9 inhib 91.7*, Measles CPE 25.4 and CYP2C9 act 0.1.
Screening Cc1cc2cc(CNC(=O)c3ccc(S(=O)(=O)N4CCCC4)cc3)ccc2n1C returned CYP2C19 activ 1, CYP2C19 inh 4.5, CYP2C9 inhib 81.6*, Measles CPE 24.0 and CYP2C9 act 0.2.
`O=C(CCSc1nc(-c2ccco2)cc(C(F)(F)F)n1)NCc1cccs1` gave Measles CPE 21.8.
CCOC(=O)Cn1nnnc1C(C(C)C)N(Cc1cc2c(C)cc(C)cc2[nH]c1=O)C1CCCC1 (centres undefined) was read as Measles CPE 13.3.
Cc1nc2nc(-c3ccccc3)cc(=O)n2[nH]1 was read as CYP2C19 activ 0.6, CYP2C19 inh 38.9, CYP2C9 inhib 20.0, Measles CPE 11.9 and CYP2C9 act 0.8.
CC1(C)NC(=O)N(CC(O)COc2ccccc2-c2ccccc2)C1=O (centres undefined) was read as CYP2C19 activ 0, CYP2C19 inh 99.2*, CYP2C9 inhib 86.6*, Measles CPE 14.6 and CYP2C9 act 0.1.
Screening CC1CCCN(C(=O)Cc2ccc(F)cc2)C1 (centres undefined) returned CYP2C19 activ 0.3, CYP2C19 inh 73.0*, CYP2C9 inhib 32.6, Measles CPE 4.5 and CYP2C9 act 0.7.
